Results: PubChem BioAssay AID1159580 (chemical genetic matrix, 2015)
Out of some 5,500 compounds screened, about 2,000 (36%) were called active. Another 18% or so got no clear call; they are omitted. Rule as the data show it: active = normalized growth mostly below about 0.91 (no sharp cut-off); inconclusive = no clear call, values can overlap the other calls; inactive = mostly above about 0.92. The list shows a part of the results.

Test: chemical genetic growth profiling, strain panel (AID 1159580);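 also: tested at 20 µM; growth read once vehicle control cultures reached saturation at 30 °C; 1 = growth at the plate median or of vehicle wells; lower values mean less growth of the strain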
Conditions: S. cerevisiae deletion strains, growth OD

Measured: normalized growth

COc1ccc([C@@H]2Sc3ccccc3N(CCN(C)C)C(=O)[C@@H]2OC(C)=O)cc1
inactive: locus YAL013W, strain DEP1, hits give low values 0.989 | locus YAL040C, strain CLN3, hits give low values 1.01 | locus YCL061C, strain MRC1 (second series), hits give low values 0.988 | locus YDR150W, strain NUM1, hits give low values 1.01 | locus YDR363W, strain ESC2, hits give low values 0.951 | locus YER002W, strain NOP16, hits give low values 1.02 | locus YGR078C, strain PAC10, hits give low values 0.961 | locus YGR229C, strain SMI1, hits give low values 0.971 | locus YJR075W, strain HOC1, hits give low values 1 | locus YMR263W, strain SAP30, hits give low values 0.993 | locus YMR307W, strain GAS1, hits give low values 1 | locus YNL153C, strain GIM3, hits give low values 1.01 | locus YNL175C, strain NOP13, hits give low values 0.99 | locus YNL197C, strain WHI3, hits give low values 1.1 | locus YNL224C, strain SQS1, hits give low values 1.02 | locus YNL322C, strain KRE1, hits give low values 0.967 | locus YOR083W, strain WHI5 (second series), hits give low values 1.03 | locus YPL055C, strain LGE1, hits give low values 0.955 | locus YPL241C, strain CIN2, hits give low values 0.988
